Source: ChEMBL document CHEMBL3433997, “St. Jude Leishmania screening dataset” (2016)

What was measured:
Format in all cases: functional
[1] = target: Solute carrier family 2, facilitated glucose transporter member 1 (Homo sapiens) (UniProt P11166); test: ST_JUDE_LEISH: Cytotoxicity at 2uM final concentration against transgenic Leishmania Mexicana promastigotes LmGLUT1 that are glucose transport deficient and complemented with the human glucose transporter GLUT1. Activity is measured by DNA content using SYBR green in vitro
Solute carrier family 2, facilitated glucose transporter member 1 (Homo sapiens), sequence (P11166 whole entry): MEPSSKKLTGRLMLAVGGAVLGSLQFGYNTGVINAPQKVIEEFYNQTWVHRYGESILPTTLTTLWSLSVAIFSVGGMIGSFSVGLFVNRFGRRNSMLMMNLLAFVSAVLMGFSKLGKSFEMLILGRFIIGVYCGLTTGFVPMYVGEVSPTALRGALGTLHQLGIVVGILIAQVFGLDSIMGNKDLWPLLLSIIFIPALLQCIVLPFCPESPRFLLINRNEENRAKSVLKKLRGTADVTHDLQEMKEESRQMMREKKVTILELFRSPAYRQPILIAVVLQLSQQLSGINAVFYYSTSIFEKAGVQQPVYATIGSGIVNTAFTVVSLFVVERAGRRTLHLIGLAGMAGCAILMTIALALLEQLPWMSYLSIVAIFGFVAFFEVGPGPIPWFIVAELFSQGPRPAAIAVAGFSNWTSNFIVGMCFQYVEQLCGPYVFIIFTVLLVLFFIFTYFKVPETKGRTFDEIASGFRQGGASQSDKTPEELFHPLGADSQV

[2] = target: Hexose transporter 1 (Plasmodium falciparum) (UniProt O97467); test: ST_JUDE_LEISH: Cytotoxicity at 2uM final concentration against transgenic Leishmania Mexicana promastigotes LmPfHT that are glucose transport deficient and complemented with the Plasmodium falciparum hexose transporter. Activity is measured by DNA content using SYBR green in vitro
[3] = target: Glucose transporter (Leishmania mexicana) (UniProt O61059); test: ST_JUDE_LEISH: Cytotoxicity at 2uM final concentration against transgenic Leishmania Mexicana promastigotes LmGT2 that are glucose transport deficient and complemented with the L. Mexicana glucose transporter 2. Activity is measured by DNA content using SYBR green in vitro

`O=C(c1ccc(F)c2ccccc12)N1CCc2cc3nccc(N4CCN5CCC[C@H]5C4)c3cc21` was tested, and the inhibition [1] was 3.66%, the inhibition [2] was 1.16% and the inhibition [3] was 0.27%.
`COc1ccc2nccc(N/N=C/c3ccc([N+](=O)[O-])cc3)c2c1` showed an inhibition [1] of -1.64%, an inhibition [2] of -1.77% and an inhibition [3] of 3.94%.
`OC(CNCCc1ccccc1)Cn1c2ccc(Cl)cc2c2cc(Cl)ccc21` (stereo unspecified) showed an inhibition [1] of -1.53%, an inhibition [2] of -1.78% and an inhibition [3] of -2.27%.
Work on `COc1ccc(CN(C)CCCc2ccc(NC(=O)Cc3ccc4nc(-c5ccccc5)ccc4c3)cc2)cc1OC` yielded an inhibition [1] of 19.3%, an inhibition [2] of 11.1% and an inhibition [3] of 6.65%.
`COc1ccc2nccc(NC(=O)C3CCC(NCc4cnc(SC)c([N+](=O)[O-])c4)CC3)c2n1` (stereo unspecified) gave an inhibition [1] of 10.5%, an inhibition [2] of 10.3% and an inhibition [3] of 20.7%.
`CCN1CCN(c2cc(C)c3cc(NC(=O)c4cc(OC)cc(OC)c4)ccc3n2)CC1` was tested, and the inhibition [1] was -0.26%, the inhibition [2] was 1.03% and the inhibition [3] was 2.19%.
`NCC(NC(=O)c1ccc(-c2c[nH]c3ncccc23)s1)c1ccccc1` (stereo unspecified) was tested, and the inhibition [1] was 51.9%, the inhibition [2] was 56.6% and the inhibition [3] was 25.9%.
With `COC(=O)c1cccc(NC(=O)NC2CCN(c3ccnc(Nc4cc(OC)c(OC)c(OC)c4)n3)C2)c1` (stereo unspecified) the inhibition [1] was 10.5%, the inhibition [2] was 6.39% and the inhibition [3] was 8.79%.
`Cc1cnc(Nc2ccccc2)nc1NCCC(=O)Nc1ccccc1` showed an inhibition [1] of 6.97%, an inhibition [2] of 8.48% and an inhibition [3] of 3.62%.
With `Cc1cc(C)cc(N2C(N)=NC(N)=NC2(C)C)c1` the inhibition [1] was 7.13%, the inhibition [2] was 5.93% and the inhibition [3] was 5.97%.
In the case of `O=C(Cc1ccc(Nc2nccc(Nc3cccc4[nH]ncc34)n2)cc1)Nc1ccc(C(F)(F)F)cc1`, the inhibition [1] is reported as 5.9%, the inhibition [2] is reported as 6.7% and the inhibition [3] is reported as 4.78%.
With `Cc1cccc2nc(-c3cccc(-c4cccc(C(=O)NCCN5CCCC5)c4)c3)[nH]c12` the inhibition [1] was 1.04%, the inhibition [2] was 1.28% and the inhibition [3] was -0.38%.
With `CCN(CC)CCNC(=O)c1ccc(Nc2ncc([N+](=O)[O-])c(Nc3ccccc3OC)n2)cc1` the inhibition [1] was 4.77%, the inhibition [2] was 4.91% and the inhibition [3] was 3.73%.
`Cc1ccc(C2(C)CC(C)(C)N(C(=O)COc3ccc4ccccc4c3)c3ccccc32)cc1` (stereo unspecified) showed an inhibition [1] of -1.77%, an inhibition [2] of -1.69% and an inhibition [3] of 1.03%.
In the case of `O=C(CCn1cncn1)N1CCCC(c2[nH]c3ccccc3c2-c2ccncc2)C1` (stereo unspecified), the inhibition [1] is reported as -2.2%, the inhibition [2] is reported as -3.57% and the inhibition [3] is reported as 1.39%.
`CS(=O)(=O)NCCCNCc1ccc(-c2ccc(-c3nc4cc(F)ccc4[nH]3)cc2)cc1` showed an inhibition [1] of 7.49%, an inhibition [2] of 4.28% and an inhibition [3] of 4.63%.
For `CCN1CCN(Cc2ccc(-c3ccc(NS(=O)(=O)c4cccc5cccnc45)cc3)cc2)CC1`, the inhibition [1] was 20.6%, the inhibition [2] was 14% and the inhibition [3] was 9.92%.
`CCC[C@@H]([C@@H](CC1CCCCC1)C(=O)N[C@H](C(=O)Nc1nccs1)C(C)(C)SCCNC(=O)OCC)N(O)C=O` gave an inhibition [1] of 3.35%, an inhibition [2] of 4.46% and an inhibition [3] of 4.28%.
With `COc1ccc(Br)cc1C1Nc2ccc3ccccc3c2C2=C1C(=O)CC(c1ccccc1)C2` (stereo unspecified) the inhibition [1] was 1.86%, the inhibition [2] was 2.25% and the inhibition [3] was 3.67%.
`Cc1nc2ccc3ccc(CNc4ccc5c(c4)CN([C@H](CCC(=O)O)C(=O)O)C5=O)cc3c2c(=O)[nH]1` gave an inhibition [1] of 3.36%, an inhibition [2] of 2.42% and an inhibition [3] of 10%.
`O=C(Nc1cccc(-c2nc3ccccc3[nH]2)c1)c1ccc(-c2cccc([N+](=O)[O-])c2)o1` showed an inhibition [1] of 4.88%, an inhibition [2] of 5.59% and an inhibition [3] of 7.27%.
In the case of `COCc1cc(C)nc2sc(C(=O)Nc3cc(C(C)(C)C)ccc3O)c(N)c12`, the inhibition [1] is reported as 3.32%, the inhibition [2] is reported as 2.62% and the inhibition [3] is reported as -0.92%.
Compound `CCC(C)NCC(O)(c1ccc(Cl)cc1)c1ccc(Cl)cc1` (stereo unspecified) has an inhibition [1] of -2.33%, an inhibition [2] of -0.32% and an inhibition [3] of -0.2%.
Compound `COc1cc(-c2cc(-c3ccc(S(C)(=O)=O)cc3)cnc2N)ccc1O` has an inhibition [1] of 6.13%, an inhibition [2] of 6.34% and an inhibition [3] of 9.19%.
For `CN1CCN(CC(=O)Nc2cccc(-c3ccc(-c4nc5cc(F)ccc5[nH]4)cc3)c2)CC1`, the inhibition [1] was -1.54%, the inhibition [2] was 0.97% and the inhibition [3] was 3%.
`CC(C)Cc1cn(-c2nc(-c3nc4ccccc4[nH]3)cs2)c2cc(Cl)ccc12` was tested, and the inhibition [1] was 6.36%, the inhibition [2] was 6.84% and the inhibition [3] was 7.38%.
In the case of `CN1CCN(C(C(=O)NCc2cc(Cl)cc(Cl)c2)c2ccccc2-c2ccsc2)CC1` (stereo unspecified), the inhibition [1] is reported as 4.67%, the inhibition [2] is reported as 5.51% and the inhibition [3] is reported as 4.6%.
For `CN(C)Cc1ccc(-c2ccc3c(Nc4ccc(Cl)cc4F)ccnc3c2)o1`, the inhibition [1] was -1.45%, the inhibition [2] was -1.56% and the inhibition [3] was 5.24%.
`O=C(NC1CCN(CCCOc2ccnc3cc(Cl)ccc23)C1)c1ccc(Br)cc1` (stereo unspecified) gave an inhibition [1] of 9.74%, an inhibition [2] of 7.84% and an inhibition [3] of 7.14%.
`COCc1nc(-c2ccccc2)nc(N2CCN(C(=O)NC(C)C)CC2)c1Cc1ccccc1F` gave an inhibition [1] of 8.3%, an inhibition [2] of 6.85% and an inhibition [3] of 6.8%.
`Cc1cc(C(=O)CN2C(=O)NC(C)(c3cccc4ccccc34)C2=O)c(C)n1Cc1ccco1` (stereo unspecified) was tested, and the inhibition [1] was 6.55%, the inhibition [2] was 6.14% and the inhibition [3] was 4.09%.
Work on `Cc1[nH]c(C)c(-c2ccc(OCc3ccccc3C(F)(F)F)nc2)c(=O)c1Br` yielded an inhibition [1] of 4.88%, an inhibition [2] of 6.13% and an inhibition [3] of 1.94%.
